High-throughput results as filed in PubChem BioAssay.
TDP1 cell noCPT: qHTS for Inhibitors of human tyrosyl-DNA phosphodiesterase 1 (TDP1): qHTS in cells in absence of CPT; Potency, µM (highest dose often 46.2 µM), without a hit: at the top dose activity change, negative = growth inhibition, hits mostly inhibitors; 420,000 compounds, 15% hits; DT40 Tdp1-/- hTDP1 cells, no CPT, ATP luminescence, 48 h; further: nearly all actives have a fitted effect of over 55% in size
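Stably hTDP1-transfected Tdp1-null chicken DT40 cells were treated with library compounds minus camptothecin and grown for at least 48 hr at 37 °C, after which cellular ATP was quantified by luminescence.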
KB-V1 cytotox: KB-V1 MDR subline cytotoxicity. KB-V1 MDR cells viability, CellTiter-Glo, 72 h. Potency, µM (titrated, usually from 46.1 µM), most hits filed as cytotoxic. 400,000 compounds, 3.4% hits. AID 1347076; further: nearly all actives have a fitted effect of over 60% in size
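Luminescent ATP read-out (CellTiter-Glo, 10 min) measures survival of drug-selected KB-V1 MDR cells after 72 h, 37 degrees C compound exposure. Medium: phenol-red-free DMEM, 10% FBS. Values from fitted concentration-response curves.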
HT1080NT lethal: kills 2HG-producing HT-1080-NT fibrosarcoma cells. HT-1080-NT fibrosarcoma viability, CellTiter-Glo ATP luminescence, 48 h. Potency, µM (highest dose often 46.1 µM), for inactives: at the highest dose activity, negative = less viability, most hits filed as cytotoxic. 360,000 compounds, 1.6% hits;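 further: NT is the 2HG producing partner of a matched IDH1 knockdown line; 0% = DMSO-treated cells and -100% = media-only wells without cells; nearly all actives have a fitted effect of over 55% in size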
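Fibrosarcoma NT cells, 750 per well in 5% FBS RPMI, were exposed to compound for 48 hours. Viability: CellTiter-Glo luminescence.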
TDP1 cell CPT: growth inhibition of DT40 Tdp1-/-;hTDP1 cells with camptothecin (screen for TDP1 inhibitors). chicken DT40 Tdp1-/-;hTDP1 cells + 20 nM CPT, ATP luminescence, 48 h. Potency, µM (series often up to 46.2 µM), without a hit: at the highest dose activity change, negative = growth inhibition, most hits filed as inhibitors. 420,000 compounds, 12% hits; further: nearly all actives have a fitted effect of over 55% in size
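Chicken DT40 Tdp1-/- cells stably complemented with human TDP1 were seeded at 400 cells/well in medium containing 20 nM camptothecin, exposed to pin-transferred compounds, and grown at 37 °C for at least 48 hr. Viability was read as ATP luminescence.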
KB-3-1 cytotox: KB-3-1 parental cell cytotoxicity | Potency, µM (series often up to 46.1 µM), actives largely listed as cytotoxic | 400,000 compounds, 1.4% hits | KB-3-1 viability, CellTiter-Glo ATP luminescence, 72 h; further: nearly all actives have a fitted effect of over 60% in size
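Using CellTiter-Glo luminescence, growth of non-resistant KB-3-1 adenocarcinoma cells is assessed 72 h after pin-tool compound addition at 37 °C. Normalized responses across the concentration series yield fitted curves.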
HT1080 IDH1KD tx: toxicity to HT-1080 IDH1 knockdown cells (counter line); HT-1080 IDH1 knockdown viability, ATP luminescence, 48 h; Potency, µM (top dose mostly 46.1 µM), for inactives: top-dose activity, negative = toxicity, most hits filed as cytotoxic; 360,000 compounds, 2% hits;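 further: 0% = DMSO wells and -100% = cell-free medium wells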
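Knockdown cells (IDH1KD HT-1080) received compounds 2 h after plating at 750 cells/well and were kept 48 h at 37 °C in 5% FBS RPMI. A CellTiter-Glo luminescence read gave % activity for curve fitting.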
Active calls of the source: *; i = inactive; ? = inconclusive; . = no result shown; [ ] = remark or other dose. Shown are actives, neighbours in structure and some others; about 19% of the full set was active somewhere. The call rests on the fitted dose curve; in most records, active means well fitted curve in the direction sought with a large enough effect; inconclusive means small, poorly fitted or top-dose-only effect, or another doubt; inactive means no such curve, though single readings can be large; an effect the other way counts as inactive or inconclusive. Unless noted, on the % scale 0 is the no-effect control and ±100 the full control effect; potency means the concentration at half of the fitted maximal effect.

SMILES	TDP1 cell noCPT	KB-V1 cytotox	HT1080NT lethal	TDP1 cell CPT	KB-3-1 cytotox	HT1080 IDH1KD tx
COc1ccccc1Cc1c(-c2ccc(Cl)cc2)nc2c(C)cc(Br)cn12	7.3µM*	?	?	6.5µM*	16µM*	?
O=C(NCC[C@@H]1CC[C@@H](NC(=O)c2cnccn2)[C@@H](CO)O1)c1ccc2c(c1)OCO2	0%	i	21%	-2%	i	11%
COc1cc(C(=O)NC2CCCc3ccccc32)cc(OC)c1OC (stereo not given)	-27%	?	0%	-6%	i	-18%
CCOC(=O)N1CCN(Cc2ccc3c(c2)CN(C(=O)c2sc(C)nc2C)CCO3)CC1	16µM*	.	.	-8%[9.04 µM]	.	.
COc1ccc(Cl)cc1S(=O)(=O)N1CCN=C1C	?	i	18%	18µM*	?	-5%
Cc1[nH]c2ccc(C(C)C)cc2c1CC(=O)O	-2%	i	-6%	2%	i	5%
CCN1C(=O)C(Cc2nc3ccccc3c(=O)n2-c2ccc(OC)cc2)c2ccccc21 (stereo not given)	?	i	.	?	i	.
Cc1ccc(C(C(=O)NCC2CCCO2)N(Cc2ccccc2)C(=O)c2ccc(-c3ccccc3)[nH]2)o1 (stereo not given)	?	i	-27%	?	i	?
O=C(NCc1ccco1)/C(=C\c1cccnc1)NC(=O)c1ccccc1F	-3%	i	-1%	10%	i	11%
S=C(NCCCN1CCOCC1)N1CCN(c2nc(-c3ccc(Cl)cc3)cs2)CC1	4.1µM*	i	?	7.3µM*	?	?
Cc1c(C(=O)NCCc2ccccc2)oc2ccccc12	-17%	i	20%	-25%	i	16%
COc1ccc(N(CC(=O)N2CCc3ccccc3C2)S(=O)(=O)c2ccc(C)cc2)cc1Cl	16µM*	i	.	?	i	.
CC(=NNC(=O)c1ccccc1N)c1ccccc1O	5.8µM*	i	?	5.2µM*	i	?
CCCOC(=O)c1ccc(Oc2cn[nH]c2-c2ccc(OC)cc2O)cc1	21µM*	?	21µM*	15µM*	?	18µM*
CCc1ccc(NC(=O)Cn2c(=O)n(CCCCC(=O)NCCc3ccc(Cl)cc3)c(=O)c3ccccc32)cc1	?	i	.	?	i	.
c1ccc2[nH]c(Cn3nnc4ccccc43)nc2c1	-12%	i	19%	-29%	i	10%
Cc1occc1-c1nnc(SCC(=O)Nc2ccccc2N2CCCCC2)n1C	18µM*	?	-5%	18µM*	?	0%
Cc1cc(C(=O)COc2ccccc2C(N)=O)c(C)n1C1CC1	?	i	5%	?	i	3%
CN(Cc1ccccc1)C(=O)C1CCN(Cc2cc3ccccc3n2Cc2ccccc2)CC1	?	i	.	?	?	.
CC(CS(=O)(=O)c1ccc2c(c1)NC(=O)CS2)C(=O)N1CCN(c2cccc(Cl)c2)CC1 (stereo not given)	?	i	-5%	18µM*	23µM*	-9%
Cc1coc2c(C)c3oc(=O)c(CCC(=O)NCCc4ccccc4F)c(C)c3cc12	16µM*	.	.	?	.	.
CC1(Br)C(Sc2ccccc2[N+](=O)[O-])=Nc2ccccc21 (stereo not given)	23µM*	?	6.5µM*	21µM*	?	?
CN(CCn1ccnc1)Cc1cn(Cc2ccccc2)nc1-c1ccc2c(c1)OCO2	-12%	i	-3%	?	i	-11%
O=C(O)c1ccc(N/N=C/c2ccncc2)cc1	13%	i	1%	-2%	i	-6%
CCN1C(=O)[C@H]2[C@@H](c3ccc(SC4CCCCC4)cc3)N3CCCC[C@@]3(C(=O)OC)[C@H]2C1=O	16µM*	i	13%	15µM*	?	1%
SMILES	TDP1 cell noCPT	KB-V1 cytotox	HT1080NT lethal	TDP1 cell CPT	KB-3-1 cytotox	HT1080 IDH1KD tx
COc1ccccc1-c1ccc2ncnc(N3CCNCC3)c2c1	14%	.	.	?	.	.
CN1C(=O)CSc2ccc(NC(=O)N3CCc4ccccc43)cc21	?	16µM*	-28%	?	i	-7%
Cc1ccc(-c2csc(NC(=O)c3c(C)noc3C)n2)cc1C	13µM*	?	6%	18µM*	?	5%
Cc1nc(NCc2ccco2)c2c3c(sc2n1)CCC3	13µM*	i	?	13µM*	?	?
Cc1noc(C)c1-c1cc(N(C)C)ncn1	23µM*	.	.	?	.	.
Cc1nn(-c2ccccc2)c2c1C(c1ccc(O)c(O)c1)N1C(=N2)C(Nc2ccccc2)=Nc2ccccc21 (stereo not given)	1%	i	3%	6%	i	1%
Cc1ccc(NCC(=O)NNC2=NCCC2)c(C)c1	5%	i	7%	6%	i	-8%
O=C(NCCc1csc(-c2ccc(C(F)(F)F)cc2)n1)c1cccs1	18µM*	i	0%	?	i	-7%
CCOC(=O)c1ccc(CN2C(=O)c3ccccc3S2(=O)=O)cc1	-5%	i	0%	-4%	i	7%
Cc1cc(Br)cn2c(Cc3cccc(F)c3)c(-c3ccccc3)nc12	18µM*	i	?	29µM*	i	-29%
O=C(COC(=O)Cc1ccc(S(=O)(=O)N2CCOCC2)s1)Nc1ccc([N+](=O)[O-])cc1	-12%	i	-2%	-1%	i	0%
O=C(Nc1cc2c3c(c1)CC(=O)N3CCC2)c1ccco1	-24%	i	3%	5%	i	9%
O=S(=O)(c1ccc2ccccc2c1)N(CC(O)CN1CCOCC1)c1ccccc1 (stereo not given)	?	i	-5%	-29%	i	?
CC1CCN(S(=O)(=O)c2ccc3c(c2)N(CC(=O)NCCN(C)C)C(=O)CO3)CC1	.	i	.	.	i	.
CC(C)c1ccc(CC(=O)N2CCC2(C)C(=O)Nc2ccc3c(c2)OCO3)cc1 (stereo not given)	18µM*	21µM*	-11%	?	?	?
Cc1cc2c(n1-c1ccc(C(=O)NCc3cccc(Br)c3)cc1)CCC(C)C2 (stereo not given)	15µM*	.	.	?	.	.
